Our source for the inhibition values is PubChem BioAssay AID1852 (Sanford-Burnham Center for Chemical Genomics, 2009).

In all, about 2,500 compounds went through this assay and about 1,100 (44%) were called active. The set was probably picked from earlier hits. Some of the results follow. A number with no mark means an inactive call.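 How the source made its calls: active means inhibition above 50% at 4 µM in the single-point screen; inactive means inhibition of 50% or less.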

The assay is described as follows: blockers of TNF-a NF-kB luciferase induction – cell-based, HEK293T NF-kB-Luc, luminescence, selectivity assay for NOD1/NOD2 signaling inhibitor project, primary screen (AID 1852). Particulars: TNF-a induced, 14 h, at 4 µM, stronger effect = higher value.
Consider `C=C(C(=O)c1ccccc1)C(CC(=O)c1ccccc1)c1ccccc1` (stereo unspecified), for which the inhibition (in general, the relative decrease from the control value, in per cent) is -23.3%. `COCCN(CC(=O)NC1CCCCC1)C(=O)/C=C/C(=O)c1ccc(OC)cc1O`: the inhibition is 22.3%. As for `COc1ccc(Cc2[nH]n3c(=O)c(Cl)c(C)nc3c2-c2ccccc2)cc1`, the inhibition was 106% (active). The same measure for `Cc1c(C#N)c(NC(=O)CCl)n(Cc2cccs2)c1C`: 101% (active). The same measure for `C/C(=N\NC(=O)C1COc2ccccc2O1)c1ccccn1` (stereo unspecified): 83.2% (active); for `Cc1ccc(S(=O)(=O)NC(C(=O)N2CCOCCOCCOCC2)C(C)C)cc1` (stereo unspecified): 15.4%. The same measure for `CCOc1ccc(NS(=O)(=O)c2ccc3[nH]c(=O)[nH]c3c2)cc1`: 88.5% (active); for `O=C1ON=C(c2ccc(Cl)cc2)/C1=C/c1ccc(O)cc1`: 29.2%; for `Cc1sc2ncnc(Sc3nnnn3-c3ccccc3)c2c1C`: 89.8% (active). For the compound `COc1ccc2cc3c(N)nn(C(=O)Cc4ccccc4OC)c3nc2c1`, the inhibition is 91% (active).

Turning to `Cc1ccccc1C(=O)Nc1ccc(-c2nc3ccc(C(=O)c4ccccc4)cc3[nH]2)cc1`, the inhibition was 38.3%. As for `O=C(Nc1nnc(-c2cccs2)o1)c1cccc(C(F)(F)F)c1`, the inhibition is 100% (active). As for `N#C/C(=C(/O)COc1ccc(Cl)cc1)c1nc2ccccc2s1`, the figure is 73.1% (active).

As to `Cc1[nH]nc2ncc(C(=O)c3ccccc3O)cc12`, the inhibition was 67.9% (active). For the compound `Cc1ccc(Nc2nnc(-c3ccncc3)s2)c(Br)c1`, the inhibition was 48%. In the case of `CCCCCCc1cc2cc(-c3nnc(-c4cc(OC)c(OC)c(OC)c4)o3)c(=O)oc2cc1O`, the inhibition is 69.4% (active). `CCN1C(=O)/C(=C/c2nc3ccccc3c(=O)n2-c2ccc(C)cc2)c2ccccc21`: the inhibition is 23.6%. On to `Cn1c2ccccc2c(=O)c2c(=O)n(C3CCCCC3)c(-c3cccs3)nc21`, for which the inhibition was 23.4%. On to `COc1ccc(-c2n(Cc3ccccc3)c3ccccc3[n+]2Cc2ccccc2)cc1`, for which the inhibition is 53.1% (active). As for `CC(C)(C)OC(=O)N1Cc2ccccc2C[C@H]1C(=O)NCC(=O)NC1CCCC1`, the figure is 11%; as for `O=C(/C=C/c1cccs1)Nc1sc2c(c1C(=O)O)CCCC2`, 17.8%.

Consider `CN(c1ccccc1)S(=O)(=O)c1ccc(NC(=O)c2nc(S(C)(=O)=O)ncc2Cl)cc1`, for which the inhibition was 60.4% (active). In the case of `Cc1ccc(NC(=O)C2CCCN(c3ncnc4c3nc3n4CCCCC3)C2)nc1` (stereo unspecified), the inhibition was 92.6% (active). As for `Cc1cc(C)nc(SC2=CS(=O)(=O)c3ccccc32)n1`, the figure is 14.1%. As for `Cc1ccccc1-c1nc(CS(=O)(=O)CC(=O)NCCc2ccccc2)c(C)o1`, the figure is 10%. As for `CCN(CC)C(=O)C1CCCN(C(=O)c2cc(COc3ccc4ncccc4c3)on2)C1` (stereo unspecified), the figure is 36%; as for `O=C(CSc1n[nH]c(-c2ccccn2)n1)Nc1ccc(Cl)cc1`, 80.1% (active); as for `Cc1cc(C(=O)Nc2ccccc2C(=O)O)ccc1NC(=O)COc1ccccc1Cl`, -11.7%. Turning to `COc1ccc(S(=O)(=O)NCC2CCCN(Cc3cccnc3)C2)cc1` (stereo unspecified), the inhibition is -9.5%. Take `COc1ccc(-c2cc(C)no2)cc1S(=O)(=O)N1CCN(c2ccc([N+](=O)[O-])cc2)CC1`: the inhibition is 44.5%. As for `Cc1nc(Sc2ccc(Br)cc2)c(C#N)c(C)c1[N+](=O)[O-]`, the inhibition is -8.7%. Take `Cc1sc2nc(CSc3ccccc3)nc(N3CCC(C(N)=O)CC3)c2c1C`: the inhibition is 53.5% (active). Regarding `COc1ccc(S(=O)(=O)Nc2ccccc2C(=O)Nc2nc(-c3ccc(F)cc3)cs2)cc1OC`, the inhibition is 81.4% (active). Regarding `Cn1cccc1-c1cc(C(=O)N/N=C/c2cc(Br)ccc2O)[nH]n1`, the inhibition was 60.4% (active). The same measure for `COC(=O)c1ccc2nc(Nc3nc4c(F)cc(F)cc4s3)sc2c1`: 35.5%; for `Cc1cc(C(=O)N/N=C/c2cc(Br)ccc2OC(=O)c2ccccc2)n[nH]1`: 91.1% (active); for `CC(=O)N(Cc1ccc(F)cc1)C1=C(NCCc2ccccc2)C(=O)c2ccccc2C1=O`: 102% (active). For `CC(=O)NC(c1ccc(C)cc1)c1cc(Cl)c2cccnc2c1O` (stereo unspecified), the inhibition is 77.9% (active). On to `O=C(NC1CCCCC1)N1CCN(c2nc(-c3ccccc3)cs2)CC1`, for which the inhibition was 48.4%. `O=C(NC(=S)N1CCN(Cc2ccc3c(c2)OCO3)CC1)c1cccc(Br)c1`: the inhibition was 76.1% (active). As for `Cc1c(O)ccc2c(-c3ccccc3)cc(=O)oc12`, the figure is 30.3%; as for `COC(=O)c1ccc2nc(Nc3nc4ccc(F)cc4s3)sc2c1`, 0%.

Take `Cc1nn(-c2ccccc2)c(Cl)c1C(=O)N1CCN(c2ncnc3c2cnn3-c2ccccc2)CC1`: the inhibition was 86.6% (active). Consider `COc1cc(C(=O)Nc2cccc(-c3nc4cc(C)ccc4o3)c2)cc(OC)c1OC`, for which the inhibition was -51.1%. The same measure for `Cc1ccc2cccc(N=Cc3c(C)[nH]n(-c4ccccc4)c3=O)c2n1`: 38.3%.

Take `COc1ccc(C(=O)CN2C(=O)c3ccccc3S2(=O)=O)cc1`: the inhibition is 92.1% (active).

Turning to `COC(CN(C(=O)CCl)C(C(=O)NC1CCCCC1)c1ccccc1C)OC` (stereo unspecified), the inhibition was 63.2% (active). As for `O=CN1CCN(c2c([N+](=O)[O-])c(=O)oc3ccccc23)CC1`, the figure is -17%; as for `COc1ccc(N2C(=O)C(Cl)=C(Oc3cccc(OC)c3)C2=O)cc1`, 13%; as for `COC(=O)CCS(=O)(=O)c1nc(-c2ccccc2)cc(C(F)(F)F)n1`, 55.5% (active). On to `Clc1cccc(Cl)c1CON/C=N/c1ncnc2sccc12`, for which the inhibition is 15.1%. `Cc1nn(Cc2ccc(Cl)cc2)c(C)c1NC(=O)c1noc2c1CCc1ccccc1-2`: the inhibition was 105% (active). Take `Cc1nc(SCCC(=O)O)c2cc(-c3ccccc3)sc2n1`: the inhibition was 48.4%.

As to `CCCc1cc(=O)n2[nH]cc(-c3ccc(Cl)cc3)c2n1`, the inhibition is 101% (active). The same measure for `O=C(C1CCC(CNS(=O)(=O)c2cccs2)CC1)N1CCN(c2ccc(Cl)cc2)CC1` (stereo unspecified): 67.1% (active); for `O=C(Nc1nnc(-c2ccc3c(c2)CCCC3)o1)c1ccc(Cl)cc1Cl`: 101% (active); for `Cc1oc(-c2cc(F)ccc2F)nc1CN1CCN(c2ncnc3ccccc23)CC1`: 104% (active).

Take `Cc1c(C(=O)Nc2nonc2-c2ccc(F)cc2)oc2ccc(F)cc12`: the inhibition is 77.4% (active). As for `COc1ccccc1NS(=O)(=O)c1cccc(NC(=O)c2sc3ccccc3c2Cl)c1`, the figure is 39.2%.

As to `CCN(CC)c1ccc(C(=O)N2CCN(Cc3ccccc3)CC2)cc1`, the inhibition is 46.5%. The same measure for `Cc1conc1NC(c1cccs1)c1ccc2cccnc2c1O` (stereo unspecified): 14.1%.
